A selection: hits, their analogues and other compounds. The true share with any hit is near 18%.
TDP1 inh: inhibitors of human tyrosyl-DNA phosphodiesterase TDP1. hit rate 0.28% among 350,000. recombinant TDP1, AlphaScreen DNA substrate cleavage. Potency, µM (series often up to 130 µM), inactives show at the top dose activity change, negative = inhibition, most hits filed as inhibitors; further: potency means the concentration at half of the fitted maximal effect; nearly all actives have a fitted effect of over 40% in size
Target sequence (Q9NUW8 whole entry, looked up): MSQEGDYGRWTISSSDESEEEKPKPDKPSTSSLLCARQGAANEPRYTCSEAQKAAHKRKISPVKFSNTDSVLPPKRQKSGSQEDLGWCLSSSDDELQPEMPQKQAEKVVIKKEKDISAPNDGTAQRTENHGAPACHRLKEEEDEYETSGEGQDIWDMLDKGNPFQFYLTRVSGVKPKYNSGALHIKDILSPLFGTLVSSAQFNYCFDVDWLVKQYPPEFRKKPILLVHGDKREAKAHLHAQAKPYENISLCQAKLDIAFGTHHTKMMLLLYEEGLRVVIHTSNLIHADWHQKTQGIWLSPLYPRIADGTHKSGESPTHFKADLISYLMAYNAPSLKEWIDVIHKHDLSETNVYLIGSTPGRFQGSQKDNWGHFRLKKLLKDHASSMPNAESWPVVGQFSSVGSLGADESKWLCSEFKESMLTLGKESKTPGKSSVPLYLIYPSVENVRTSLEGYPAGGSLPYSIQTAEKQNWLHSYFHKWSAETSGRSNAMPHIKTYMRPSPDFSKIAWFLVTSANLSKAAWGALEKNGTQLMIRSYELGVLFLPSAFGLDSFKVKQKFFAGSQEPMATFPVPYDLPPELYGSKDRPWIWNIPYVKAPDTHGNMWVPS
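AlphaScreen read-out: signal falls as enzyme removes the 3' tyrosine-FITC from a 5'-biotinylated DNA oligo (15 nM, 5 min, RT). Enzyme was E. coli-made recombinant Tdp1 at 1 nM, exposed to compound for 15 min beforehand; beads 10 ug/ml, 10 min.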
DT40 TDP1 no CPT: qHTS for Inhibitors of human tyrosyl-DNA phosphodiesterase 1 (TDP1): qHTS in cells in absence of CPT; Potency, µM (series often up to 46.2 µM), for the others: at the highest dose activity change, negative = growth inhibition, hits mostly inhibitors; hit rate 15% among 420,000; DT40 Tdp1-/- hTDP1 cells, no CPT, ATP luminescence, 48 h; further: potency means the concentration at half of the fitted maximal effect; nearly all actives have a fitted effect of over 55% in size
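No-CPT arm: Tdp1-/-;hTDP1 DT40 cells (400/well) plus compounds, incubated ≥48 hr at 37 °C. Readout CellTiter-Glo luminescence.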
IL-1B inflam inh: inflammasome signaling inhibition, IL-1 beta readout | AID 743279 | THP-1 LPS/ATP IL-1B secretion, AlphaLISA, 16 h; active compounds read low | activity change, % at 57.5 µM | hit rate 4.7% among 360,000; in the data active means activity change below about -50%; inconclusive means mostly about -30% to -49%
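Secreted IL-1B measured by AlphaLISA bead assay after 16 h compound exposure of THP-1 cells; compounds (final up to 57.5 uM) added 1 h before LPS (250 ng/mL) and ATP (1.25 mM) stimulation; lower signal means less secretion.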
TDP1 cell CPT: DT40-hTDP1 cell growth loss with CPT. hit rate 12% among 420,000. AID 686979. Potency, µM (highest dose often 46.2 µM), without a hit: at the highest dose activity change, negative = growth inhibition, most hits filed as inhibitors. chicken DT40 Tdp1-/-;hTDP1 cells + 20 nM CPT, ATP luminescence, 48 h; further: potency means the concentration at half of the fitted maximal effect; nearly all actives have a fitted effect of over 55% in size
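Chicken DT40 Tdp1-/- cells complemented with human TDP1, 400 cells/well, exposed to compounds plus 20 nM camptothecin for at least 48 h at 37 C; viability read as ATP content by CellTiter-Glo luminescence.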
Six1-Eya2 blk: blocks human Six1 binding to Eya2 | AlphaScreen GST-Six1/His-Eya2 binding, biochemical; active compounds read low | activity change, % (test concentration not listed) | hit rate 0.56% among 360,000; in the data active means activity change below about -65%; inconclusive means mostly about -30% to -63%
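Compounds are tested against tagged Six1 and Eya2 proteins bridged by glutathione donor and nickel acceptor beads; after a one-hour incubation at 37 °C without light, AlphaScreen emission is recorded.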
CtBP-E1A inh: CtBP/E1A binding inhibition; AlphaScreen GST-E1A/His-CtBP binding, 1536-well; active compounds read low; activity change, % (no concentration beside the values); hit rate 0.49% among 340,000; AID 651724; in the data active means activity change below about -65%; inconclusive means mostly about -30% to -63%
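Homogeneous bead-based format: GST-tagged E1A captured on glutathione donor beads, His-tagged CtBP on nickel acceptor beads; compounds precede bead addition by 2 h at 37 °C.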
* marks the source's active call; other numbers are inactive results; ? = inconclusive; · = no result given; [ ] = another dose, or the depositor's remark. Unless noted, the call rests on the fitted dose curve; in most records, active means well fitted curve in the direction sought with a large enough effect; inconclusive means small, poorly fitted or top-dose-only effect, or another doubt; inactive means no such curve, though single readings can be large; an effect the other way counts as inactive or inconclusive. On the % scale 0 is the no-effect control and ±100 the full control effect.

SMILES | TDP1 inh | DT40 TDP1 no CPT | IL-1B inflam inh | TDP1 cell CPT | Six1-Eya2 blk | CtBP-E1A inh
COc1cc(NC(=O)c2ccc(F)cc2)c(OC)cc1NC(=O)CN1CCCCC1 | 4.8% | 16.4µM* | -68.3* | ? | -21.6 | 10.9
COc1cc(OC)c(NC(=O)c2cnn(-c3cccc(Cl)c3C)c2C2CCN(C(=O)OC(C)(C)C)CC2)cc1Cl | -2.1% | -28.3% | · | -27.7% | · | ·
Cc1c(C(=O)N2CCN(c3ccccc3F)CC2)sc2ncn(CC(=O)N3CCOCC3)c(=O)c12 | 5.9% | -28.0% | -2.3 | -2.8% | 1.7 | 3.9
Cc1ccc(-c2nn(C)c(=O)c3ccccc23)cc1CO | -2.5% | -15.7% | -1.6 | -29.7% | 10.5 | -0.2
Nc1nc(N)nc(-c2ccc([N+](=O)[O-])o2)n1 | · | 23.1µM* | -11.6 | ? | -18.5 | -22.3
CCOC(=O)[C@]12CCC=C1N(Cc1cccc3ccccc13)C(=O)[C@H](CC(=O)N1CCN(C(=O)c3ccco3)CC1)C2 | · | ? | ? | 18.4µM* | -2.8 | -18.2
CCOC(=O)C1=C(C)OC(N)=C(C#N)C1c1cc2cc(C)ccc2nc1N1CCCCC1 (configuration not stated) | 7.3% | ? | 0.0 | ? | -0.7 | -5.8
COc1ccccc1NS(=O)(=O)c1cc(NC(=O)c2ccccc2[N+](=O)[O-])ccc1N1CCOCC1 | 3.0% | ? | -3.9 | ? | -8.6 | -13.6
CC(=O)CC(=O)NC1CCc2ccccc21 (configuration not stated) | · | -21.6% | 51.1 | -3.1% | 9.0 | -13.6
N=C1/C(=C/c2cccs2)C(=O)N=C2SN=C(SCc3ccccc3)N12 | 7.2% | -28.8% | 16.0 | -12.6% | 3.3 | -3.3
COc1ccc(N2CCN(C(=O)C3CCCN(c4ncnc5c4nc4n5CCCCC4)C3)CC2)cc1 (configuration not stated) | 5.1% | 16.4µM* | -2.4 | 20.6µM* | -10.5 | -28.6
Cc1ccc(NCCN(C)C)c2c(=O)c3cc(O)ccc3sc12 | · | 0.184µM* | -102.2* | 0.146µM* | ? | -67.9*
COc1ccc([C@H]2CC(=O)C=C(c3cccc(OC)c3OC)C2)cc1OC | 1.0% | 23.1µM* | 18.8 | ? | -4.8 | -2.8
O=C1CN(C(=O)CSc2nc3ccccc3c(=O)n2CC2CCCO2)c2ccccc2N1 (configuration not stated) | 8.6% | -7.1% | -18.7 | -1.9% | 2.4 | -20.8
C/C(=N\O)c1ccc2c(c1)OCCO2 | 1.2% | 3.66µM* | -24.0 | -4.2% | 0.2 | ·
CCc1nc(SCC(=O)Nc2cc(C)ccc2OC)c2c(C)c(C)sc2n1 | · | 14.6µM* | 3.6 | -6.3% | -0.1 | 2.3
COC(=O)c1ccc(COC(=O)c2[nH]c(C)c(C(C)=O)c2C)o1 | 1.0% | 2.91µM* | 38.5 | 10.3µM* | -3.8 | -1.5
CCN(CC)C(=O)[C@H]1C[C@H](CC(=O)NC/C=C(\C)CCC=C(C)C)C(=O)N2CCc3c([nH]c4cc(-c5ccco5)ccc34)[C@]12C | 4.5%[56.1 µM] | ? | -65.4* | ? | -17.5 | -21.9
O=C(O)c1cccc(CSc2nnc(-c3cccnc3)o2)c1 | · | -27.5% | -5.8 | -0.7% | 10.4 | ·
COc1ccccc1N1CCN(C(=O)c2ccccc2SCC(=O)N2CCCC2)CC1 | 2.9% | ? | -5.4 | 0.0% | 6.0 | -0.1
NC(=O)CC[C@H](NC(=O)c1ccc(F)cc1)C(=O)OCC(=O)Nc1ccc(N2CCOCC2)cc1 | 2.4% | -26.3% | 0.0 | -11.0% | 21.6 | 0.0
O=C(CC1SC(=O)N(c2ccccc2)C1=O)Nc1cccc2ccccc12 (configuration not stated) | · | 5.17µM* | -0.4 | 3.26µM* | -1.0 | -0.9
CCOC(=O)N1CCc2c(sc(NCc3cc(OC)c(OC)cc3OC)c2C(=O)Nc2ccc(OCC)cc2)C1 | 9.5% | ? | · | ? | · | ·
CN(C)c1ccc(C(=N)c2ccc(N(C)C)cc2)cc1 | 9.9% | · | · | · | · | ·
CCCCNC(=O)C[C@@H]1C[C@@]2(C(=O)OC)CCCCC=C2N(CCc2ccc(OC)c(OC)c2)C1=O | · | 23.1µM* | -12.6 | ? | 8.5 | 0.0
Cc1occc1C(=O)Nc1sc2c(c1C(N)=O)CCCCC2 | 2.2% | ? | 21.7 | ? | -7.4 | -13.8
N#C/C(=N\Nc1cccc2ccccc12)c1nnc2n1CCCCC2 | -0.6% | 32.6µM* | 26.6 | ? | -13.2 | -13.5
